Reference: PubChem BioAssay (NCI)
About 83,000 compounds went through this panel and 20% of them were active in at least one assay; those are over-represented in the sample as a whole.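 For each line, cells grew in 96-well plates with the test compound present at a single concentration for 48 hours.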 Values without a mark were called inactive. The source made the active and inactive calls. How the source made its calls: active means growth percent below 10; inactive means the rest.

What was measured:
Assay in all cases: NCI-60 one-dose screen, 48 h (100 = growth as untreated, 0 = no growth, -100 = all killed)
Conditions in all cases: 10 µM unless noted
NCI-H23 lung = system: NCI-H23 lung
NCI-H226 lung = system: NCI-H226 lung
NCI-H322M lung = system: NCI-H322M lung
HOP-62 NSCLC = system: HOP-62 NSCLC
NCI-H460 lung = system: NCI-H460 lung
HOP-92 NSCLC = system: HOP-92 NSCLC
NCI-H522 lung = system: NCI-H522 lung
A549/ATCC NSCLC = system: A549/ATCC NSCLC
786-0 renal = system: 786-0 renal
COLO 205 colon = system: COLO 205 colon
DU-145 prostate = system: DU-145 prostate
K-562 leukemia = system: K-562 leukemia
MALME-3M melanoma = system: MALME-3M melanoma
RXF 393 renal = system: RXF 393 renal
SF-268 CNS = system: SF-268 CNS
SF-295 CNS = system: SF-295 CNS
SF-539 CNS = system: SF-539 CNS
UACC-257 melanoma = system: UACC-257 melanoma
M14 melanoma = system: M14 melanoma
MDA-MB-231 breast = system: MDA-MB-231 breast

Structure (SMILES) | growth (NCI-H23 lung) | growth (NCI-H226 lung) | growth (NCI-H322M lung) | growth (HOP-62 NSCLC) | growth (NCI-H460 lung) | growth (HOP-92 NSCLC) | growth (NCI-H522 lung) | growth (A549/ATCC NSCLC) | growth (786-0 renal) | growth (COLO 205 colon) | growth (DU-145 prostate) | growth (K-562 leukemia) | growth (MALME-3M melanoma) | growth (RXF 393 renal) | growth (SF-268 CNS) | growth (SF-295 CNS) | growth (SF-539 CNS) | growth (UACC-257 melanoma) | growth (M14 melanoma) | growth (MDA-MB-231 breast)
Cc1c(C(=O)NNC(=O)c2ccc(Cl)cc2)nnn1-c1ccc(Br)cc1 | 102% | 97.1% | 91% | 98.4% | 107% | 91.6% | 97.6% | 100% | 98.8% | 104% | 109% | 91.3% | 93.8% | 93.1% | 108% | 90.9% | 94.2% | 97.7% | 98.8% | 
CSc1ccc(C(=O)Nc2ccc3nnn(/C(C#N)=C/c4ccccn4)c3c2)cc1 | -77.8% (active) | -53.4% (active) | 57.9% | -5.88% (active) | -40.1% (active) | -24.8% (active) | -84.6% (active) | 15% | -90.3% (active) | -66.2% (active) | -40.3% (active) | -9.85% (active) | -59.3% (active) | -95.5% (active) | 30.5% | 34.8% | -92% (active) | -38.9% (active) | -73.2% (active) | 
CC(=O)Nc1cccc(Nc2nc(NCc3ccccc3)c3ccccc3n2)c1 | -86.3% (active) | -84.3% (active) | -97.2% (active) | -90.8% (active) | -79.5% (active) | -83.5% (active) | -83.8% (active) | -69% (active) | -89.1% (active) | -93.9% (active) | -93.7% (active) | -59% (active) | -94.2% (active) | -95.2% (active) | -72.8% (active) | -98.9% (active) | -98% (active) | -83.6% (active) | -86.5% (active) | 
CC1=C(C(=O)OC(C)C)C(c2cccc(O)c2)NC(=S)N1 (centres undefined) | 106% | 101% | 103% | 95.9% | 110% | 110% | 91.8% | 103% | 106% | 107% | 104% | 83.2% | 92.7% | 110% | 109% | 96.8% | 94.7% | 92.8% | 109% | 
O=C(Nc1ccc(C(F)(F)F)cc1)Nc1ccc2oc(=O)ccc2c1 | 3.56% (active) | 26.6% | 41.1% | 50.1% | 15.9% | -5.11% (active) | -10.4% (active) | 14.1% | 53.8% | -26.4% (active) | 27.9% |  | -1.86% (active) | 56.5% | 50.9% | -7.66% (active) | 32.2% | 0.986% (active) | 16.3% | 14.6%
O=C(O)c1cccc(-c2ccc(/C=N/NC(=O)c3[nH]c4ccc(Br)cc4c3-c3ccccc3)o2)c1 | 86.5% | 87.9% | 78.9% | 68.9% | 95.3% | 69.1% | -12.6% (active) | 100% | 84.6% | 114% | 98.7% | 65.8% | 55.2% | 24.7% | 47.6% | 72.3% | 11.8% | 93.8% | 65.9% | 
Cc1cc(C)n(-c2ccc3nnc(-c4ccccc4)n3n2)n1 | 94.1% | 105% | 110% | 122% | 104% | 85.2% | 74.7% | 99.6% | 93.9% | 115% | 92.2% |  | 108% | 90.6% | 89.6% | 103% | 102% | 135% | 129% | 117%
O=C(NNc1ccccc1)n1c(=O)c2ccccc2c(=O)n1-c1ccccc1 | 100% | 95.7% | 98.8% | 90.7% | 105% | 93.9% | 86.4% | 83.1% | 92.5% | 109% | 104% | 45.8% | 96.5% | 109% | 92.8% | 87.2% | 97.5% | 77.6% | 100% | 
O=C(NNc1nc2cc(F)ccc2n2c(C(=O)N3CCN(C4CC4)CC3)ccc12)c1ncccn1 | 38.4% | 11.4% | 29.9% | 20% | 8.44% (active) | 69.2% | 67.1% | 24.5% | -9.79% (active) | 7.77% (active) | 47.8% |  | 33.2% | 64.8% | 29.9% | -33.9% (active) | 12.9% | 19.7% | -33% (active) | 43.6%
CC(C)c1ccc2c(N)c(C(=O)Nc3cccc(C(F)(F)F)c3)sc2n1 | 90.5% | 69.3% | 81.2% | 62.6% | 67.7% | 82.7% | 48.8% | 78.8% | 67.9% | 48.2% | 73.4% | 8.51% (active) | 80.3% | 42.1% | 94.2% | 64.9% | 66.6% | 90.1% | 32.8% | 
COc1ccc(-c2cc(C(=O)NCc3ccccc3)nn2-c2ccc(S(C)(=O)=O)cc2)cc1OC | 105% | 98.5% | 122% | 99.7% | 108% | 73% | 87.4% | 93.8% | 98.6% | 116% | 105% | 105% | 108% | 110% | 97.3% | 98.1% | 95.2% | 105% | 111% | 
CC(=O)Oc1ccccc1C(=O)[Se]C(=NC1CCCCC1)NC1CCCCC1 | -79.9% (active) | -88.1% (active) | -82.7% (active) | -87% (active) | -41.6% (active) | -13.6% (active) | -89.1% (active) | 0.226% (active) | -93.4% (active) | -70.6% (active) | -80% (active) | 3.88% (active) | -91.8% (active) | -99.7% (active) | 8.57% (active) | -78.9% (active) | -98.7% (active) | -89.9% (active) | -73.7% (active) | 
Nc1n[nH]c2cccc(C#Cc3cccc(NC(=O)c4cccc(Cl)c4)c3)c12 | 38.2% | 45.8% | 49.1% | 33.6% | 24.7% | 9.55% (active) | 11.4% | 24.7% | 11.2% | 19.2% | 55.8% |  | 46.4% | -14.7% (active) | 41.1% | 15.3% | 8.74% (active) | 48.5% | 15.9% | 9.79% (active)
COc1ccc(C(=O)/C=C/c2ccccc2Cl)cc1S(N)(=O)=O | 117% | 106% | 102% | 124% | 103% | 102% | 102% | 112% | 104% | 106% | 117% |  | 93.9% | 124% | 92.1% | 89.2% | 97.5% | 120% | 109% | 91.9%
CC(=O)N1CCN(Cc2ccc3c(NNC(=O)c4cnccn4)nc4cc(F)ccc4n23)CC1 | 34.3% | 8.73% (active) | 32.7% | 15.4% | 9.64% (active) | 56.1% | 57.2% | 25.4% | 0.0554% (active) | 9.92% (active) | 39.4% |  | 30.4% | 54.2% | 28.7% | 10.7% | 6.02% (active) | 13.3% | -31.4% (active) | 36.5%
C=C1CC[C@@H]2[C@]3(C)COC(c4cn[nH]c4-c4ccccc4)O[C@@H]3CC[C@@]2(C)[C@@H]1C/C=C1/C(=O)OCC1O (some centres undefined) | -27.2% (active) | -30.6% (active) | 83.7% | 63.8% | 18% | -12.4% (active) | 1.15% (active) | 56.1% | -72.8% (active) | -10.8% (active) | 5.39% (active) | -10.2% (active) | -81.2% (active) | -59.4% (active) | 36.5% | 50.2% | -74.8% (active) | 13.5% | -17.5% (active) | 
